# According to PubChem BioAssay AID720621 (The Scripps Research Institute Molecular Screening Center, 2013):
# The list shows a part of the results. A number with no mark means an inactive call.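 Rule for the calls: active = inhibition above the mean of test compounds lying between the control limits plus 3 SD of those (cut at about 14% in these data); inactive = the rest.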
# Target: Fibrinogen beta chain (Homo sapiens) (UniProt P02675)
# Experiment: fibrin DD(E) probe displacement, second cyclic peptide – biochemical, fluorescence polarization, human fibrin, counter-screen for fibrin DD(E)-Tn6 binding project, confirmation (AID 720621);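 note: 0% = median of compound wells and 100% = wells with Aha-Tn7 blocking peptide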
# Conditions: TRITC-Tn6 fluorescence polarization displacement, at 8.3 µM, active compounds read high
# Sequence of Fibrinogen beta chain (Homo sapiens) (P02675 whole entry, looked up): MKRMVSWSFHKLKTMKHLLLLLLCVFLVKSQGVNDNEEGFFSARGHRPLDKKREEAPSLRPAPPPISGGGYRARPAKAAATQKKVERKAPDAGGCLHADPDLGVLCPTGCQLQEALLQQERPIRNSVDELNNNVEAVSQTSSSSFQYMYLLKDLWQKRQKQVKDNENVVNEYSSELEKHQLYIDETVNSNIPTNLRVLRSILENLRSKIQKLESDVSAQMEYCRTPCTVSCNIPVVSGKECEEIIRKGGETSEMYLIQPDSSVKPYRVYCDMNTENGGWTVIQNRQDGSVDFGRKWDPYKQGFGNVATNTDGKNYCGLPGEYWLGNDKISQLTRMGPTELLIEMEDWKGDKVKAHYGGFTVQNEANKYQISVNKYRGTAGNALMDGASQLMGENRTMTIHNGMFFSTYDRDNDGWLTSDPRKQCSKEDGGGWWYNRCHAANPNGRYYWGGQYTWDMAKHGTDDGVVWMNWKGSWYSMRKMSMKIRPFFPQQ
row,SMILES,inhibition
1,Cc1cc(N2CCNC[C@@H]2C)ccc1N1CC[C@H](O)C1,2.02%
2,COc1ccc2c(c1O)-c1cccc3c1[C@@H](C2)N(C)CC3,-6.45%
